Experimental data as given in PMC11062922 (Nature Chemical Biology, 2023).
Where two headings read alike, the source gives them in different places.

System: PRKD2
Settings: read-out: apparent Kd, n = 1

Question: How did the potency estimated from few doses (compound concentrations:100 nM and 1000 nM (sheet 'Lestaurtinib' of Supplementary Table 1),run:Lestaurtinib_02364_R3,Plate:MR002) turn out when Lestaurtinib was run?
Answer: 45.4 nM

Question: And the potency estimated from few doses (compound concentrations:100 nM and 1000 nM (sheet 'Lestaurtinib' of Supplementary Table 1),run:Lestaurtinib_02367_R2,Plate:MR003)?
Answer: 43.5 nM

Question: And the potency estimated from few doses (compound concentrations:100 nM and 1000 nM (sheet 'Lestaurtinib' of Supplementary Table 1),run:Lestaurtinib_02367_R3,Plate:MR003)?
Answer: 44.3 nM

Question: What about the potency estimated from few doses (compound concentrations:100 nM and 1000 nM (sheet 'Lestaurtinib' of Supplementary Table 1),run:Lestaurtinib_02381_R1,Plate:MR004) of the same substance?
Answer: 50.1 nM

Question: And the potency estimated from few doses (compound concentrations:100 nM and 1000 nM (sheet 'Lestaurtinib' of Supplementary Table 1),run:Lestaurtinib_02381_R2,Plate:MR004)?
Answer: 54.4 nM

Question: What about the potency estimated from few doses (compound concentrations:100 nM and 1000 nM (sheet 'Lestaurtinib' of Supplementary Table 1),run:Lestaurtinib_02381_R3,Plate:MR004) of the same substance?
Answer: 41.5 nM

Question: And the potency estimated from few doses (compound concentrations:100 nM and 1000 nM (sheet 'Lestaurtinib' of Supplementary Table 1),run:Lestaurtinib_02407_R2,Plate:MR005)?
Answer: 51.1 nM

Question: And the potency estimated from few doses (compound concentrations:100 nM and 1000 nM (sheet 'Lestaurtinib' of Supplementary Table 1),run:Lestaurtinib_02407_R3,Plate:MR005)?
Answer: 45.8 nM

Question: What about the potency estimated from few doses (compound concentrations:100 nM and 1000 nM (sheet 'Lestaurtinib' of Supplementary Table 1),run:Lestaurtinib_02422_R1,Plate:MR006) of the same substance?
Answer: 40.9 nM

Question: And the potency estimated from few doses (compound concentrations:100 nM and 1000 nM (sheet 'Lestaurtinib' of Supplementary Table 1),run:Lestaurtinib_02422_R2,Plate:MR006)?
Answer: 24 nM

Question: And the potency estimated from few doses (compound concentrations:100 nM and 1000 nM (sheet 'Lestaurtinib' of Supplementary Table 1),run:Lestaurtinib_02422_R3,Plate:MR006)?
Answer: 41 nM

Question: What about the potency estimated from few doses (compound concentrations:100 nM and 1000 nM (sheet 'Lestaurtinib' of Supplementary Table 1),run:Lestaurtinib_02437_R1,Plate:MR007) of the same substance?
Answer: 45.2 nM

Question: What about the potency estimated from few doses (compound concentrations:100 nM and 1000 nM (sheet 'Lestaurtinib' of Supplementary Table 1),run:Lestaurtinib_02437_R2,Plate:MR007) of the same substance?
Answer: 74.6 nM

Question: And the potency estimated from few doses (compound concentrations:100 nM and 1000 nM (sheet 'Lestaurtinib' of Supplementary Table 1),run:Lestaurtinib_02437_R3,Plate:MR007)?
Answer: 3.14 nM

Question: What about the potency estimated from few doses (compound concentrations:100 nM and 1000 nM (sheet 'Lestaurtinib' of Supplementary Table 1),run:Lestaurtinib_02438_R1,Plate:MR008) of the same substance?
Answer: 45.4 nM

Question: What about the potency estimated from few doses (compound concentrations:100 nM and 1000 nM (sheet 'Lestaurtinib' of Supplementary Table 1),run:Lestaurtinib_02438_R2,Plate:MR008) of the same substance?
Answer: 51 nM

Question: What about the potency estimated from few doses (compound concentrations:100 nM and 1000 nM (sheet 'Lestaurtinib' of Supplementary Table 1),run:Lestaurtinib_02438_R3,Plate:MR008) of the same substance?
Answer: 31.7 nM

Question: What about the potency estimated from few doses (compound concentrations:100 nM and 1000 nM (sheet 'Lestaurtinib' of Supplementary Table 1),run:Lestaurtinib_02443_R2,Plate:MR009) of the same substance?
Answer: 43.2 nM

Question: And the potency estimated from few doses (compound concentrations:100 nM and 1000 nM (sheet 'Lestaurtinib' of Supplementary Table 1),run:Lestaurtinib_02473_R3,Plate:MR010)?
Answer: 38.9 nM

Question: What about the potency estimated from few doses (compound concentrations:100 nM and 1000 nM (sheet 'Lestaurtinib' of Supplementary Table 1),run:Lestaurtinib_02482_R2,Plate:MR011) of the same substance?
Answer: 50.4 nM

Question: What about the potency estimated from few doses (compound concentrations:100 nM and 1000 nM (sheet 'Lestaurtinib' of Supplementary Table 1),run:Lestaurtinib_02482_R3,Plate:MR011) of the same substance?
Answer: 42.2 nM

Question: What about the potency estimated from few doses (compound concentrations:100 nM and 1000 nM (sheet 'Lestaurtinib' of Supplementary Table 1),run:Lestaurtinib_02487_R2,Plate:MR012) of the same substance?
Answer: 40.1 nM

Question: And the potency estimated from few doses (compound concentrations:100 nM and 1000 nM (sheet 'Lestaurtinib' of Supplementary Table 1),run:Lestaurtinib_02487_R3,Plate:MR012)?
Answer: 67.4 nM

Question: What about the potency estimated from few doses (compound concentrations:100 nM and 1000 nM (sheet 'Lestaurtinib' of Supplementary Table 1),run:Lestaurtinib_02496_R1,Plate:MR013) of the same substance?
Answer: 47.4 nM

Question: And the potency estimated from few doses (compound concentrations:100 nM and 1000 nM (sheet 'Lestaurtinib' of Supplementary Table 1),run:Lestaurtinib_02496_R2,Plate:MR013)?
Answer: 58.1 nM

Question: And the potency estimated from few doses (compound concentrations:100 nM and 1000 nM (sheet 'Lestaurtinib' of Supplementary Table 1),run:Lestaurtinib_02496_R3,Plate:MR013)?
Answer: 50.5 nM

Question: And the potency estimated from few doses (compound concentrations:100 nM and 1000 nM (sheet 'Lestaurtinib' of Supplementary Table 1),run:Lestaurtinib_02566_R1,Plate:MR014)?
Answer: 67.2 nM

Question: And the potency estimated from few doses (compound concentrations:100 nM and 1000 nM (sheet 'Lestaurtinib' of Supplementary Table 1),run:Lestaurtinib_02566_R2,Plate:MR014)?
Answer: 39.4 nM

Question: What about the potency estimated from few doses (compound concentrations:100 nM and 1000 nM (sheet 'Lestaurtinib' of Supplementary Table 1),run:Lestaurtinib_02566_R3,Plate:MR014) of the same substance?
Answer: 46.5 nM

Question: And the potency estimated from few doses (compound concentrations:100 nM and 1000 nM (sheet 'Lestaurtinib' of Supplementary Table 1),run:Lestaurtinib_02572_R1,Plate:MR015)?
Answer: 38.1 nM

Question: And the potency estimated from few doses (compound concentrations:100 nM and 1000 nM (sheet 'Lestaurtinib' of Supplementary Table 1),run:Lestaurtinib_02572_R2,Plate:MR015)?
Answer: 52 nM

Question: And the potency estimated from few doses (compound concentrations:100 nM and 1000 nM (sheet 'Lestaurtinib' of Supplementary Table 1),run:Lestaurtinib_02572_R3,Plate:MR015)?
Answer: 82.5 nM

Question: And the potency estimated from few doses (compound concentrations:100 nM and 1000 nM (sheet 'Lestaurtinib' of Supplementary Table 1),run:Lestaurtinib_02577_R3,Plate:MR016)?
Answer: 35.8 nM

Question: And the potency estimated from few doses (compound concentrations:100 nM and 1000 nM (sheet 'Lestaurtinib' of Supplementary Table 1),run:Lestaurtinib_02584_R1,Plate:MR017)?
Answer: 50.7 nM

Question: What about the potency estimated from few doses (compound concentrations:100 nM and 1000 nM (sheet 'Lestaurtinib' of Supplementary Table 1),run:Lestaurtinib_02584_R3,Plate:MR017) of the same substance?
Answer: 33 nM

Question: And the potency estimated from few doses (compound concentrations:100 nM and 1000 nM (sheet 'Lestaurtinib' of Supplementary Table 1),run:Lestaurtinib_02601_R2,Plate:MR018)?
Answer: 54.7 nM

Question: What about the potency estimated from few doses (compound concentrations:100 nM and 1000 nM (sheet 'Lestaurtinib' of Supplementary Table 1),run:Lestaurtinib_02601_R3,Plate:MR018) of the same substance?
Answer: 50.7 nM

Question: What about the potency estimated from few doses (compound concentrations:100 nM and 1000 nM (sheet 'Lestaurtinib' of Supplementary Table 1),run:Lestaurtinib_02606_R1,Plate:MR019) of the same substance?
Answer: 41.7 nM

Question: What about the potency estimated from few doses (compound concentrations:100 nM and 1000 nM (sheet 'Lestaurtinib' of Supplementary Table 1),run:Lestaurtinib_02624_R1,Plate:MR020) of the same substance?
Answer: 52.8 nM

Question: And the potency estimated from few doses (compound concentrations:100 nM and 1000 nM (sheet 'Lestaurtinib' of Supplementary Table 1),run:Lestaurtinib_02624_R3,Plate:MR020)?
Answer: 37.9 nM

Question: What about the potency estimated from few doses (compound concentrations:100 nM and 1000 nM (sheet 'Lestaurtinib' of Supplementary Table 1),run:Lestaurtinib_02724_R1,Plate:MR021) of the same substance?
Answer: 39.4 nM

Question: What about the potency estimated from few doses (compound concentrations:100 nM and 1000 nM (sheet 'Lestaurtinib' of Supplementary Table 1),run:Lestaurtinib_02724_R2,Plate:MR021) of the same substance?
Answer: 50.8 nM

Question: And the potency estimated from few doses (compound concentrations:100 nM and 1000 nM (sheet 'Lestaurtinib' of Supplementary Table 1),run:Lestaurtinib_02724_R3,Plate:MR021)?
Answer: 44.7 nM
